# HepG2 viability – qHTS for Inhibitors of TGF-b: Cytotox Counterscreen; AID 588856, 2011; Potency, µM (titrated, usually from 46.1 µM), without a hit: top-dose activity change, negative = cytotoxicity, usual class: cytotoxic; HepG2 CAGA-GFP viability, ATP luminescence, 18 h; 410,000 tested, 0.76% active; further: potency means the concentration at half of the fitted maximal effect
#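 CellTiter-Glo luminescence gave cytotoxicity after 18 hours at 37 degrees C. The cells were HepG2 CAGA-GFP in 1% FBS DMEM, stimulated with 500 pg/mL TGF-beta after compound addition. %Activity was normalised to no-cell wells (complete cell-killing) and DMSO (no toxicity), and curves were fitted and classified.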
# TGFb inhibitor – qHTS for Inhibitors of TGF-b | HepG2 CAGA-GFP TGF-b/SMAD3 reporter, GFP fluorescence, 18 h; TGF-beta stimulated, 500 pg/mL final | Potency, µM (doses to about 46.1 µM), without a hit: at the highest dose activity, negative = inhibition, usual class: inhibitors | 410,000 tested, 1.2% active | AID 588855, 2011; further: potency means the concentration at half of the fitted maximal effect; on the % scale 0 is the no-effect control and ±100 the full control effect; nearly all actives have a fitted effect of over 65% in size
#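 Inhibition of TGF-beta-driven CAGA-GFP reporter expression in HEPG2 cells is measured by cellular GFP fluorescence after 18 h stimulation with 500 pg/mL recombinant TGF-beta in 1% FBS medium at 37 degrees C.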
# Six1-Eya2 blk – qHTS Assay for Inhibitors of the Six1/Eya2 Interaction; AlphaScreen GST-Six1/His-Eya2 binding, biochemical; hits give low values; activity change, % (no concentration beside the values); 360,000 tested, 0.56% active; Homeobox protein SIX1 (Homo sapiens) + Protein phosphatase EYA2 (Homo sapiens), …; in the data active means activity change below about -65%; inconclusive means mostly about -30% to -63%; further: on the % scale 0 is the no-effect control and ±100 the full control effect
# Target sequence (O00167 whole entry, looked up): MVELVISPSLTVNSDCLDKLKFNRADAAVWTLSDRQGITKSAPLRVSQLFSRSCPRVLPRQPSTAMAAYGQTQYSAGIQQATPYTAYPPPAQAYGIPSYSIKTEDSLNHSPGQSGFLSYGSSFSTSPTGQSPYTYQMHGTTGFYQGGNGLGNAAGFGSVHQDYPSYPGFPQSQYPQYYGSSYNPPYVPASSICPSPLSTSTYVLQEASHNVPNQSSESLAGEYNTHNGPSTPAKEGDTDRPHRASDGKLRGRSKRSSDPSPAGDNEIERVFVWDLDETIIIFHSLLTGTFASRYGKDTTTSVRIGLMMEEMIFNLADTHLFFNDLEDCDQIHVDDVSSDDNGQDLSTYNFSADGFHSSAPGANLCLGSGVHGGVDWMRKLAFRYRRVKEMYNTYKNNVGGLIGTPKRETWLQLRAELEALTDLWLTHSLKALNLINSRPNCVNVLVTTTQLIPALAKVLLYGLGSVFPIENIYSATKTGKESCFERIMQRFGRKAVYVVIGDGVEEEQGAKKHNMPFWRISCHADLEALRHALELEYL
# Target sequence (Q15475 whole entry, looked up): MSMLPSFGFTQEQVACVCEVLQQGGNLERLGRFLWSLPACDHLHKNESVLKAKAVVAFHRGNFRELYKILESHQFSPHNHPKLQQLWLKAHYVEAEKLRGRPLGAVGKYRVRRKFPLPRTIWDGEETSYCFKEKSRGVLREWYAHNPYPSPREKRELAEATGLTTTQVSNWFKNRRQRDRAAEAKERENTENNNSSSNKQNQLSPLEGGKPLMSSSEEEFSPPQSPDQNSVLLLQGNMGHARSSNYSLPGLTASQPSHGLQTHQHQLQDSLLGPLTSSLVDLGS
#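 Compounds are tested against tagged Six1 and Eya2 proteins bridged by glutathione donor and nickel acceptor beads; after a one-hour incubation at 37 °C without light, AlphaScreen emission is recorded.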
# S2 tox – Viability Counterscreen for Primary qHTS for Inhibitors of ATXN expression; S2 cells (HEK-293 line with an ATXN2-luciferase reporter) viability, CellTiter-Fluor protease fluorescence, 24 h; Potency, µM (doses to about 56.7 µM), usual class: cytotoxic; 400,000 tested, 0.49% active; AID 651635, 2014; further: potency means the concentration at half of the fitted maximal effect; nearly all actives have a fitted effect of over 40% in size
# CtBP-E1A inh – qHTS Assay for Inhibitors of the CtBP/E1A Interaction | CtBP / adenovirus E1A interaction (AlphaScreen) | AlphaScreen GST-E1A/His-CtBP binding, 1536-well; hits give low values | activity change, % (no concentration beside the values) | 340,000 tested, 0.49% active | AID 651724, 2012; in the data active means activity change below about -65%; inconclusive means mostly about -30% to -63%; further: on the % scale 0 is the no-effect control and ±100 the full control effect
#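 Protein mix (5X: 125 nM each GST-E1A, His-CtBP) was incubated with pinned compound 2 h at 37 deg C in dark, in 50 mM Tris pH 8.0 buffer with 300 mM NaCl. Glutathione donor and nickel acceptor beads followed; AlphaScreen signal read after 1 h.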
# ATXN2 expr inh – Primary qHTS for Inhibitors of ATXN expression; Potency, µM (titrated, usually from 57 µM), for the others: top-dose activity change, negative = inhibition, usual class: inhibitors; AID 1745845, 2022; HEK-293 ATXN2-luciferase reporter, luminescence, 24 h; 360,000 tested, 0.72% active; further: potency means the concentration at half of the fitted maximal effect; on the % scale 0 is the no-effect control and ±100 the full control effect; nearly all actives have a fitted effect of over 55% in size
#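 ATXN2-luciferase reporter cells (luciferase flanked by upstream and downstream ATXN2 gene portions) were treated 24 h at 37 °C with compounds at up to 57 uM. SteadyGlo luminescence gave expression; GF-AFC fluorescence gave viability.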
# * = called active by the depositor; i = inactive; ? = inconclusive; nt = no result shown; ! = a repeat was not active; [ ] = dose if it differs, or a comment. Only some compounds are listed: those with a hit (about 2.8% of all), similar ones and a draw of the others. Unless noted, the call rests on the fitted dose curve; in most records, active means well fitted curve in the direction sought with a large enough effect; inconclusive means small, poorly fitted or top-dose-only effect, or another doubt; inactive means no such curve, though single readings can be large; an effect the other way counts as inactive or inconclusive.
SMILES,HepG2 viability,TGFb inhibitor,Six1-Eya2 blk,S2 tox,CtBP-E1A inh,ATXN2 expr inh
CCOCCOC(C)=O,nt,nt,nt,i,nt,5%[116 µM]
CCCCCCCCCCCC[N+](C)(C)CCOc1ccccc1,nt,nt,nt,?,nt,32µM*
Cc1ccc(N2C(=O)NC(=O)/C(=C/C=C/c3ccco3)C2=O)cc1,-31%,11µM*,-3,?,2,?
CC(C)(C)[C@]1(O)C[C@@H]2OC(=O)C[C@@]23C(=O)O[C@@H]2OC(=O)[C@H](O)C213 (stereo partly specified),nt,nt,nt,nt,nt,3%
O=C(C[C@@H]1C[C@@H]2c3cc(NS(=O)(=O)c4ccc(F)cc4)ccc3O[C@@H]2[C@H](CO)O1)N1CCc2ccccc2C1,-1%,-3%,-2,?,3,-6%
Cc1ccc(C)c(S(=O)(=O)Nc2ccc3c(c2)CCCN3C(=O)c2cccs2)c1,-20%,11µM*,nt,nt,nt,?
CCC(=O)C(CCN(C)C)(c1ccccc1)c1ccccc1,nt,nt,nt,i,nt,-17%
CC/C(=C\C=C\[C@@H]1C=C[C@@H]2CCC[C@H]2[C@@H]1C(=O)c1ccc[nH]1)[C@@H]1O[C@@H]([C@@H](C)C(=O)O)CC[C@@H]1C,16µM*,11µM*,-8,?,-6,?
CCN(CC)C(=O)c1ccc2c(c1)C1C=CCC1C(C(=O)O)N2 (stereo unspecified),-57%,6%,-75*,i,nt,nt
BrCC1C[n+]2c(SCc3ccccc3)nc3sc4c(c3c2O1)CCCC4 (stereo unspecified),-31%,17%,-9,i,-15,33%
CCN(CCNc1ccc([N+](=O)[O-])c2cccnc12)S(=O)(=O)c1ccccc1,-6%,-18%,-4,i,0,4%
COC(=O)[C@@H]1[C@@H](C(=O)OC)C2(c3ccccc3-c3ccccc32)N(c2ccc(Cl)cc2)N1C#N,11µM*,?,-8,7.1µM*,-1,7.1µM*
Cc1cc(SCc2sc(-c3ccc(C(F)(F)F)c(F)c3)nc2C)ccc1OCC(=O)O,nt,nt,nt,nt,nt,15%
COc1cc2c3cc1Oc1c(OC)c(OC)cc4c1[C@H](Cc1ccc(cc1)Oc1cc(ccc1O)C[C@H]3N(C)CC2)N(C)CC4,-51%,?,-11,14µM*,-21,-11%
CCCCC(=O)N/N=C/c1c(O)n(-c2cccc3ccccc23)c(=O)[nH]c1=O,-10%,-15%,-71*,i,nt,nt
COC(=O)C[C@]1(C(=O)OC)CN(C#N)N(c2ccc(Cl)cc2)C12c1ccccc1-c1ccccc12,-106%,4µM*,7,5.6µM*,13,4µM*
O=c1[nH]c(O)c(N=Nc2ccc(Cl)c(S(=O)(=O)Nc3ccccc3Cl)c2)c(=O)[nH]1,-1%,5%,?,?,-20,-10%
Cc1nc2ccccc2c(=O)n1-c1nccs1,22%,18%,2,i,-7,28%
O=C1NC(=O)C(=Cc2ccc(SC3CCCCC3)o2)C(=O)N1,-59%,?,-21,nt,0,18µM*
c1ccc(CCCN2CCN(CCOC(c3ccccc3)c3ccccc3)CC2)cc1,11µM*,?,-8,?,?,27µM*!
Cc1oc(-c2ccccc2Cl)nc1CN1C(=O)CN=C(c2ccccc2)c2ccccc21,-12%,16µM*,-2,?,-1,-19%
CC(Cc1ccccc1)NCCn1cnc2c1c(=O)n(C)c(=O)n2C (stereo unspecified),nt,nt,nt,i,nt,1%[116 µM]
O=C(C1CCCN(S(=O)(=O)c2cccc3nsnc23)C1)N1CCN(c2cccc(Cl)c2)CC1 (stereo unspecified),-9%,?,nt,i,nt,-35%
CC(C)(C)CC(C)(C)c1ccc(O)cc1,nt,nt,nt,35µM*!,nt,?
Cc1cccc(C)c1NC(=O)c1cccn(Cc2ccc3c(c2)OC(F)(F)O3)c1=O,11µM*,-23%,-1,i,1,-25%
SMILES,HepG2 viability,TGFb inhibitor,Six1-Eya2 blk,S2 tox,CtBP-E1A inh,ATXN2 expr inh
COc1ccc(N2CCN(CCc3ccncc3)CC2)cc1,7%,29%,-9,?,1,-10%
CN(Cc1cccc(-c2ccncc2)c1)C(=O)Oc1ccc([N+](=O)[O-])cc1,nt,nt,-8,32µM*,-4,25µM*
CC(=O)Nc1ccc(N=Cc2c(O)n(Cc3ccco3)c(=O)[nH]c2=O)cc1,-10%,0%,-18,i,-2,-14%
COc1cc2c(c(OC)c1OC)-c1ccc(O)cc1C(NC(C)=O)CC2 (stereo unspecified),1%,-2%,0,i,-2,4%
N[C@@H](Cc1ccc(N(CCCl)CCCl)cc1)C(=O)O,-1%,33%,-1,?,-2,5.4µM*!
CN(CC1COc2ccccc2O1)c1nc(-c2cccnc2)nc2ccccc12 (stereo unspecified),5µM*,?,-9,i,19,60%
Cc1ccc(C(=O)CN2CCOCC2)cc1,-19%,-10%,nt,nt,nt,nt
COC(=O)C1=C(c2ccc(F)cc2OCc2ccccc2)C[C@@H]2CC[C@H]1N2C(=O)NC1CCN(Cc2ccccc2)CC1,-32%,?,-20,14µM*,-12,?
